# Laboratory results published in PubChem BioAssay.
# Several values for one entry are separate records, joined by “and”; a condition that tells them apart may be missing. Equal entries are not always repeated. Activity calls are given as the source filed them.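 How the source made its calls, unless noted: active means compounds whose cell count with miR-34 switched on is under 0.7 times the count with it off; inactive means the rest.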
# Key:
# [1] = test system: Aerobactin synthetase IucA (Klebsiella pneumoniae); assay: inhibition of K. pneumoniae IucA enzyme – biochemical, Tocris library, absorbance (AID 1345561; call rule not given here;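 further: 100% = enzyme without compound and 0% = no enzyme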); conditions: purified IucA enzyme assay, absorbance (OD) read-out; stronger effect = lower value;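 tested at 8 µM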
# [2] = viability loss with induced miR-34 in A549 – imaging, A549 dox-inducible miR-34, nuclei and caspase counts, primary screen (AID 1347080); conditions: A549 miR-34 inducible, Hoechst nuclei count, 48 h
# [3] = galactose survival enhancers in mitochondrial complex I cybrids – cell-based, galactose medium, ATP luminescence, primary screen (AID 1645843;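 active means z-score of at least 1.8 in each of two replicates, scored against plate mean and spread of sample wells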;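 further: positive z means more ATP and so rescue of galactose-driven cybrid death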); conditions: complex I mutant cybrid cells, 72 h, stronger effect = higher value
# [4] = MELAS cybrid and Rieske KO viability enhancers – cell-based, MELAS cybrids, Rieske KO mouse fibroblasts, CellTiter-Glo, primary screen (AID 1508586;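 active means mean z-score across replicates of 1.96 or higher in either the MELAS or the Rieske mutant cell line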;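 further: z relative to plate mean and SD of compound and empty wells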); conditions: low glucose
# [5] = blockers of cellular phospholipid synthesis – cell-based, LOPAC library, screen 4, primary screen (AID 1347384; call rule not given here); conditions: animal cells, phospholipid biosynthesis inhibition screen; at 10 µM
# [6] = P. berghei load reduction in hepatocytes – cell-based, HepG2, luciferase luminescence, HepG2 viability, primary screen (AID 624349; in the data active means parasite load remaining mostly below about 12%, no sharp cut-off; inactive means mostly above about 10%;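 further: 100% = mean of DMSO negative control wells on the same plate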); conditions: P. berghei liver stage in HepG2, luciferase luminescence, concentration not given here; parasite load remaining: stronger effect = lower value; viability: measured here: HepG2 viability without parasites
# [7] = compounds altering HSF1 focus formation in cells – imaging, Selleck Cancer Library (AID 1347162; in the data active means plate-normalised HSF1 focus index below about 0.46); conditions: human cells, HSF1 nuclear foci imaging, at 10 µM; SSMD: measured here: HSF1 foci SSMD mean; cell count: measured here: cell number; plate-normalised HSF1 focus index: stronger effect = lower value
# [8] = stronger effect = lower value, cell number ratio, induced over uninduced
# [9] = measured here: relative caspase fold change +Dox/-Dox
# [10] = measured here: total cells with miR-34 induction, stronger effect = lower value
# [11] = measured here: total cells without miR-34 induction
# [12] = MELAS cybrid survival, CellTiter-Glo 48 h, stronger effect = higher value
# [13] = Rieske KO mouse fibroblast survival, CellTiter-Glo 72 h
Compound,remaining activity [1],"fold change [2, 8]","fold change [2, 9]","cell count [2, 10]","cell count [2, 11]",z-score [3],"z-score [4, 12]","z-score [4, 13]",outcome [5],parasite load remaining [6],viability [6],SSMD [7],cell count [7],plate-normalised HSF1 focus index [7]
CC(N)=NCCCC[C@H](N)C(=O)O,91.3% (inactive),0.958 (inactive),0.902,8960,9350,0.135 (inactive),,,,,,,,
O=Nc1ccc(O)c2ncccc12,118% (inactive),1.09 (inactive),1.32,2920,2670,-1.02 (inactive),,,,,,,,
NC(=O)c1sc(-c2ccsc2)cc1N,88.4% (inactive),0.841 (inactive) and 0.869 (inactive),0.888 and 1.88,8280 and 7870,9850 and 9060,0.36 (inactive),-0.221 (inactive),-0.163,,,,,,
NS(=O)(=O)c1cccc2c1c([N+](=O)[O-])cc1[nH]c(=O)c(=O)[nH]c12,96.2% (inactive),0.919 (inactive),0.625,8900,9680,-0.025 (inactive),,,inactive,,,,,
COc1ccc(Nc2ncnc3ccc(OC)cc23)cc1,108% (inactive),0.902 (inactive),1.09,6910,7660,-0.345 (inactive),,,,,,,,
O=C1C(=O)N(Cc2ccc(Cl)c(Cl)c2)c2ccccc21,89.3% (inactive),0.946 (inactive) and 0.932 (inactive),0.72 and 1.49,8180 and 7960,8650 and 8540,-0.685 (inactive),-0.161 (inactive),-0.14,,,,,,
CNC(CC(=O)O)C(=O)O (stereo not given),97.3% (inactive),0.825 (inactive) and 1.05 (inactive),1.55 and 0.67,8200 and 8440,9940 and 8040,0.29 (inactive),-0.165 (inactive),-0.287,,,,,,
Nc1[nH]nc2nnc(-c3c(-c4ccccc4)nn4ccccc34)cc12,115% (inactive),1.01 (inactive),3.36,6630,6550,1.04 (inactive),,,,43.4% (inactive),122%,2.88,7090,1.16 (inactive)
COc1ccc(C(=O)Nc2sc3c(c2C(N)=O)CCCC3)cc1OC,100% (inactive),0.968 (inactive) and 0.928 (inactive),0.55 and 1.37,7430 and 8340,7670 and 8990,1.42 (inactive),-0.293 (inactive),0.823,,36.2% (inactive),126%,,,
